JMJD2A Tudor inh = qHTS Assay for Inhibitors of JMJD2A-Tudor Domain; AlphaScreen JMJD2A-Tudor / H3K4me3 peptide binding; Potency, µM (highest dose often 114 µM), inactives show at the highest dose activity change, negative = inhibition, most hits filed as inhibitors; hit rate 4.4% among 390,000; AID 504339, 2011; also: % is scaled to controls: 0 for no effect and ±100 for the full control effect; nearly all actives have a fitted effect of over 50% in size
L3MBTL1 block = qHTS Assay for the Inhibitors of L3MBTL1; AlphaScreen L3MBTL1–H3K9me1 peptide binding; Potency, µM (top dose mostly 57.1 µM), without a hit: at the top dose activity, negative = inhibition, actives largely listed as inhibitors; hit rate 0.66% among 230,000; AID 485360, 2010; also: % is scaled to controls: 0 for no effect and ±100 for the full control effect; nearly all actives have a fitted effect of over 60% in size
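Read-out is AlphaScreen signal from streptavidin donor and nickel chelate acceptor beads (10 ug/mL final each) bridging L3MBTL1 (50 nM) and biotinylated K9-monomethylated H3(1-15) peptide (75 nM), after 30 min compound exposure at room temperature.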
HP1b chromo inh = HTS for Inhibitors of HP1-beta Chromodomain Interactions with Methylated Histone Tails; hit rate 0.56% among 390,000; AlphaScreen HP1-beta / biotin-H3K9me3 peptide binding; Chromobox protein homolog 1 (Homo sapiens), P83916; Potency, µM (highest dose often 114 µM), for the others: at the highest dose activity change, negative = inhibition, actives largely listed as inhibitors; also: nearly all actives have a fitted effect of over 70% in size
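AlphaScreen: HP1-beta (50 nM) preformed 30 min with biotin-H3(1-18)K9me3 peptide (50 nM) in PBS pH 7.4, 0.01% Tween-20. Compound added for 30 min at RT, then streptavidin donor/nickel chelate acceptor beads (10 ug/mL) for 30 min.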
BAZ2B inh = qHTS Assay for Inhibitors of BAZ2B; Bromodomain adjacent to zinc finger domain protein 2B (Homo sapiens), Q9UIF8; AlphaScreen BAZ2B-H3K14Ac peptide displacement; Potency, µM (series often up to 114 µM), inactives show at the highest dose activity change, negative = inhibition, actives largely listed as inhibitors; hit rate 4.4% among 360,000; AID 504333, 2011; also: % is scaled to controls: 0 for no effect and ±100 for the full control effect; nearly all actives have a fitted effect of over 60% in size
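In this displacement format the biotinylated H3(5-23) peptide acetylated at Lys14 serves as ligand at 50 nM, with BAZ2B at 50 nM in PBS pH 7.4 containing 0.01% Tween-20. Donor and acceptor beads are 10 ug/mL final.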
GLS inhibitor = qHTS for Inhibitors of Glutaminase (GLS) | Glutaminase kidney isoform, mitochondrial (Homo sapiens), O94925 | GLS enzymatic activity, qHTS titration | Potency, µM (series often up to 45.5 µM), for inactives: at the top dose activity change, negative = inhibition, hits mostly inhibitors | hit rate 0.21% among 410,000; also: % is scaled to controls: 0 for no effect and ±100 for the full control effect
Target sequence (O94925 whole entry, looked up, canonical isoform): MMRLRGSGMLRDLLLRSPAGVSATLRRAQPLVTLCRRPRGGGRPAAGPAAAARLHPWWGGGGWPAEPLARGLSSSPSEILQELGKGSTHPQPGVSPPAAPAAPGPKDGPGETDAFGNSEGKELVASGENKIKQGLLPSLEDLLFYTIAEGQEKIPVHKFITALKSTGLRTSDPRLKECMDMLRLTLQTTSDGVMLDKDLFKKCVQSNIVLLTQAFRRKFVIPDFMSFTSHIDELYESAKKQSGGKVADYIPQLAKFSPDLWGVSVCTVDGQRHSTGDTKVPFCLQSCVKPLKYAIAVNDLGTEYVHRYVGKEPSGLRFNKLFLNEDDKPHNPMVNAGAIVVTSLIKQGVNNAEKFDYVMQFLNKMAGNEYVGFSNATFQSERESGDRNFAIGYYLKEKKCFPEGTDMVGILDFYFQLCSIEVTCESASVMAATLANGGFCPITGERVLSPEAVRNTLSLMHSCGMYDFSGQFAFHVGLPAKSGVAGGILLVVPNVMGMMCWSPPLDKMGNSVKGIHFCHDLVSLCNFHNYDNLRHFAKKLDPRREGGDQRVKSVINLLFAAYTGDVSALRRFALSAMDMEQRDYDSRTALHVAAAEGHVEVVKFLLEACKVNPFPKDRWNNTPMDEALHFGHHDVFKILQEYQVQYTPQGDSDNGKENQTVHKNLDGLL
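Read-out is an Amplex red fluorescence increase coupled through glutamate oxidase and HRP, measured before and after 30 min room-temperature incubation. hKGA is in 45 mM KH2PO4 (pH 8.2) with 0.02% Tween-20; glutamine added as 1mM solution.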
G9a inh = qHTS Assay for Inhibitors of Histone Lysine Methyltransferase G9a; Histone-lysine N-methyltransferase EHMT2 (Homo sapiens), Q96KQ7; G9a H3K9 monomethylation, AlphaScreen, 2 h; Potency, µM (series often up to 102 µM), for the others: at the top dose activity, negative = inhibition, actives largely listed as inhibitors; hit rate 8.8% among 350,000; also: % is scaled to controls: 0 for no effect and ±100 for the full control effect; nearly all actives have a fitted effect of over 75% in size
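G9a (20 nM) preincubated 15 min RT with compounds, then 500 nM biotinylated H3K9 peptide and 20 uM SAM added; 2 h RT reaction. Monomethyl-H3K9 product detected by AlphaScreen with anti-H3K9me1 antibody, streptavidin donor and anti-rabbit IgG acceptor beads.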
* marks the source's active call; other numbers are inactive results; ? = inconclusive; . = no result shown; ! = not active in a repeat; [ ] = dose if it differs, or a comment. A selection: hits, their analogues and other compounds. The true share with any hit is near 10%. Calls follow the shape of the dose curve; as a rule, active = well fitted curve in the direction sought with a large enough effect; inconclusive = small, poorly fitted or top-dose-only effect, or another doubt; inactive = no such curve, though single readings can be large; an effect the other way counts as inactive or inconclusive. Potency is read from the fitted curve at half-maximal effect.

SMILES | JMJD2A Tudor inh | L3MBTL1 block | HP1b chromo inh | BAZ2B inh | GLS inhibitor | G9a inh
CC1(C)N=C(N)N=C(N)N1c1ccc(Cl)cc1 | . | . | . | . | -13% | .
Cc1ccc(S(=O)(=O)NCl)cc1 | . | . | . | . | -9% | ?
O=C(N/N=C/c1cccnc1)c1ccc(NC(=O)c2ccc(Cl)cc2)cc1 | -4% | . | 21% | 1% | -18% | 45µM*
O=C(NCCc1ccccc1)C1COc2ccccc2O1 (stereo not given) | -4% | . | 26% | -9% | -2% | 10%
C#CCOCCOCCOCCNc1nc(N2CCN(C(=O)[C@H](CC(N)=O)n3cc(C(N)[C@@H](C)CC)nn3)CC2)nc(N2CCN(C(=O)[C@H](CCCCN)n3cc([C@@H](N)CC(N)=O)nn3)CC2)n1 (stereo not given in full) | 79µM* | -6% | 23% | . | 1% | .
O=[N+]([O-])c1ccc(CC(Cl)c2ccccn2)cc1 (stereo not given) | -17% | . | 29% | . | -2% | .
COC(=O)/C=C/C(=O)Nc1cccnc1 | -5% | 8% | 15% | 12% | 3% | 50µM*
Clc1ccc(OCc2nn3c(-c4ccco4)nnc3s2)c(Cl)c1 | ? | . | 13% | 56µM* | -9% | -39%[2.33 µM]
CC(=O)Nc1c([N+](=O)[O-])cc2[nH]c(=O)[nH]c2c1[N+](=O)[O-] | -12%[11.4 µM] | -7% | -2% | -20% | 1% | 32µM*
CC(=O)Nc1ccc(S(=O)(=O)N2CCN(Cc3ccccc3[N+](=O)[O-])CC2)cc1 | -29% | . | 11% | -32% | -1% | ?
CNCCC(Oc1ccccc1C)c1ccccc1 (stereo not given) | . | . | . | . | -7% | 21µM*!
COCc1cc(N2CCCCC2)nc(-c2ccccc2)n1 | 20µM* | 7% | 18% | 50% | 0% | 83%
O=C(c1ccncc1)N(c1ccc2oc3c(c2c1)CCCC3)S(=O)(=O)c1cccc([N+](=O)[O-])c1 | ? | -7% | -23% | ? | 4% | 3.5µM*
O=C(Nc1ccc(Cl)cc1)C1C2C=CC3(O2)C1C(=O)N(CCN1CCCCC1)C3C(=O)NC1CCCCC1 (stereo not given) | -14% | . | -4% | 0% | 8% | -21%
Cc1ccc(NC(N)=S)cc1C | -6%[57.1 µM] | 1% | 40% | 6% | 13% | 13%[59 µM]
O=C(CSc1ccc(-c2cccs2)nn1)Nc1cccc(F)c1 | -16% | . | 26% | -38% | -12% | 18µM*
COc1cc(/C=N/NC(=O)c2cccc(NC(=O)c3ccccc3C)c2)ccc1O | ? | . | -5% | 0% | 4% | 14%
Cc1nn(CC(=O)Nc2cccc(C(F)(F)F)c2)c(=O)c2nn(-c3ccccc3)c(C)c12 | 0% | . | 38% | -12% | 0% | ?
NC(=O)c1ccsc1NC(=O)c1ccc(N2CCCC2=O)cc1 | -22% | . | 17% | -30% | -6% | 45µM*
Oc1ccc(Br)cc1/C=N/N1CCN(Cc2cccc3ccccc23)CC1 | ? | -3% | -2% | -39% | 8% | .
CC(/C=C1\SC(=S)N(CCCC(=O)Nc2ccc(C(=O)O)c(O)c2)C1=O)=C\c1ccccc1 | 40µM* | 40µM* | ? | ? | 30% | ?
COCCCn1c(C(=O)Nc2ccc3c(c2)OCO3)cc2c(=O)n3ccccc3nc21 | 25µM* | . | 10% | -4% | ? | -5%
O=C1CSC(c2ccccc2F)N1 (stereo not given) | -6% | . | 1% | ? | -4% | .
CC(C)CCNC(=O)c1ccc2nc(Cc3ccccc3)oc2c1 | 3% | . | 31%[57 µM] | 3% | 0% | -3%[59 µM]
COc1ccc(Cl)cc1NC(=O)CN1Cc2ccccc2C1=O | -10% | . | 26% | -3% | 3% | -12%[59 µM]
SMILES | JMJD2A Tudor inh | L3MBTL1 block | HP1b chromo inh | BAZ2B inh | GLS inhibitor | G9a inh
CCn1c(C)c(P(=O)(N2CCOCC2)N2CCOCC2)c2ccccc21 | 2% | 4% | 25% | 3% | 5% | 10%
Cc1csc(NC(=O)c2cccn2C)n1 | -33% | -6% | -8% | ? | 10% | -9%
Cc1ccc(-c2cc(C(F)F)n3ncc(C(=O)N4CCCc5ccccc54)c3n2)cc1 | -3% | -2% | 51% | 12% | -4% | -7%[59 µM]
COC(=O)c1ccccc1NC(=O)NCCc1ccc(OC)c(OC)c1 | -21% | -8% | 22% | -12% | 3% | 2%
Cc1cccc(C)c1OCC(=O)Nc1c(C(=O)c2ccccc2)oc2ccccc12 | 37% | . | 63% | 24% | 1% | 56%[59 µM]
O=c1/c(=C/c2ccc(O)cc2)sc2nc3cc(Br)cnc3n12 | . | -13% | . | -32% | . | 10µM*
CCCC(C)Sc1nc2c([nH]1)c(=S)n(C)c(=O)n2C (stereo not given) | -30% | . | 1% | . | -9% | .
CCC(=O)NC(=S)Nc1cccc(NC(=O)c2ccccc2Cl)c1 | -6%[11.4 µM] | 1% | -1% | -1% | -11% | 18µM*
O=C(O)CNS(=O)(=O)c1ccc2c3c(cccc13)C(=O)N2 | 28µM* | -85% | 4% | 42% | -8% | .
CC(C)(C)C(=O)NC(CC(=O)O)c1ccccc1 (stereo not given) | -6% | 6% | 47% | -11% | 2% | 50µM*
CCOc1ccc(C2C(=O)N(C3CCCCC3)CC(=O)N2Cc2ccccc2OC)cc1OC (stereo not given) | -19% | . | 6% | -5% | 0% | 14%[59 µM]
Cc1ccc(C)c(NC(=O)c2nc(S(C)(=O)=O)ncc2N(Cc2ccc(C(C)(C)C)cc2)Cc2ccco2)c1 | -18% | . | 20% | ? | 1% | ?
CC1CCC(NCC(=O)Nc2cccc(S(N)(=O)=O)c2)CC1 (stereo not given) | 22µM* | 0% | -31% | 79µM* | 15% | 10µM*
COc1ccc(CNCC(=O)Nc2sccc2C#N)cc1 | -7%[11.4 µM] | -19% | 22% | 50µM* | -6% | 28µM*
CCCc1cc2c(=O)c(-c3cscn3)c(C(=O)OCC)oc2cc1O | -16% | -9% | -11% | . | 6% | ?
COc1ccc(OCc2cc(C3Nc4ccccc4C(=O)N3Cc3ccccc3)ccc2OC)cc1 (stereo not given) | -20% | . | . | . | . | .
O=S(=O)(Nc1cc(Br)cc2cccnc12)c1cccc2ccccc12 | -21% | . | 35% | . | . | .
Fc1ccc(-n2c(-c3ccco3)n[nH]c2=S)cc1 | 6.3µM* | . | 15% | -23% | 7% | ?
CCOC(=O)c1c(/N=C/N(C)C)sc(/C=N/Nc2ccccc2)c1-c1ccccc1 | ? | -3% | -11% | -4% | 24% | ?
